KCNQ2 block: inhibitors of rat KCNQ2 potassium channel | O88943 | CHO-K1 KCNQ2, FluxOR thallium flux, 20 min; active compounds read low | B-score at 10 µM | actives 1.1% (n = 310,000) | AID 2156;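 active = fluorescence ratio B-score at most minus 3 library SDs, with starting brightness B-score within 2 library SDs, cut at about -5.5 in these data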
KCNQ2 pot: enhances the rat KCNQ2 potassium channel. CHO-K1 KCNQ2, FluxOR thallium flux fluorescence; active compounds read high. B-score at 10 µM. actives 0.54% (n = 310,000);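 active = fluorescence ratio B-score at least 3 SD of library B-scores, with initial fluorescence B-score within 3 of them, cut at about 5.3 in these data; same plate scores as AID 2156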;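 note: B-score of peak minus minimum over baseline fluorescence ratio after K+ and Tl+ stimulus; positive B-score means potentiation of KCNQ2 with more thallium influx and brighter signal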
Large screens that a line does not name were inactive. Only some compounds are listed: those with a hit (about 1.6% of all), similar ones and a draw of the others.

CCC(C)C(NS(=O)(=O)c1ccc(C)cc1)C(=O)NCCCN1CCOCC1 (stereo not given)	KCNQ2 block -5.6
COc1ccc(/C=C2\SC(=N)N(c3nccs3)C2=O)cc1OC	none
COCCNC(=O)C(NC(=O)C1CCC(C)CC1)C(C)C (stereo not given)	none
Cc1ccc(-c2nn(CC(=O)NN3CCOCC3)c(=O)c3ccccc23)cc1	none
CC(NC(=O)C(=O)NN=C1CCCCCCCCCCC1)c1ccccc1 (stereo not given)	none (no result: KCNQ2 pot)
CC(C)Sc1nc(N2CCOCC2)c2c(c1C#N)CC(C)(C)SC2	KCNQ2 block -6.2
COc1ccc(C(=O)N2CCC(n3nccc3NC(=O)C3CC3)CC2)cc1F	none (no result: KCNQ2 pot)
COc1ccc(-c2noc(CSc3nnc(Cc4ccccc4)n3-c3ccc(Cl)cc3)n2)cc1	none (no result: KCNQ2 pot)
CC(Oc1cccc(Cl)c1)C(=O)Nc1ccccc1C(=O)N1CCCCC1 (stereo not given)	none (no result: KCNQ2 pot)
Cc1nc2sc3c(c2c(=O)[nH]1)CCCCC3	none (no result: KCNQ2 pot)
COc1ccc(NC(=O)C2=CCN(S(=O)(=O)c3ccccc3)CC2)cc1OC	none
Cc1cccc2c1-c1sc(C(=O)N3CCc4ccccc4C3)cc1CO2	KCNQ2 block -5.6
CCCN(S(=O)(=O)c1ccccc1F)S(=O)(=O)c1ccccc1Br	none (no result: KCNQ2 pot)
CC(C)N(C(=O)COC(=O)CNS(=O)(=O)c1ccccc1F)c1ccccc1	none
CC1CCC(C(C)C)C2=C1C(C#N)(C#N)C(C#N)(C#N)C(c1ccccc1)N2 (stereo not given)	KCNQ2 block -7.8
CCOC(=O)C1CCCN(C(=O)c2cc(Nc3ccc(OC)cc3OC)nc3ccccc23)C1 (stereo not given)	KCNQ2 block -7.6
COc1ccc(/C=N/NC(=O)c2ccc[nH]2)cc1	KCNQ2 block -6.08
CCOc1ccc(CSC(=N)N)cc1	none
CCN(Cc1ccncc1)Cc1c(O)ccc2cc(Br)ccc12	none (no result: KCNQ2 pot)
FC(F)(F)c1cccc(CN2CCC(c3cc(-c4cccs4)n[nH]3)CC2)c1	none (no result: KCNQ2 pot)
O=C(N/N=C/c1cccc([N+](=O)[O-])c1O)c1cccs1	KCNQ2 pot 5.98
CC(C)(C)NC(=O)C12CC3CC(CC(Cl)(C3)C1)C2	none
O=C(COC(=O)C1CCN(c2ccc(C(F)(F)F)cn2)CC1)c1ccc(F)cc1	none (no result: KCNQ2 pot)
CCCOP(=O)(c1ccc(N(C)C)cc1)C(O)c1ccc(Br)cc1 (stereo not given)	none (no result: KCNQ2 pot)
O=C(CN1C(=O)C2CCCCC2C1=O)Nc1nc2ccc(F)cc2s1 (stereo not given)	KCNQ2 block -6.18
CCN1C(C(=O)Nc2cc(C)on2)=C(O)c2ccccc2S1(=O)=O	none
CC(C)c1nc(SCC(=O)N2CCN(c3ccccc3)CC2)c2c(=O)n(C)c(=O)n(C)c2n1	KCNQ2 pot 6.23
C=CCNC(=S)NNC(=O)c1ccc(C)c(Cl)c1	none (no result: KCNQ2 pot)
CC(c1ccccn1)N(CCN(C)C)C(=S)Nc1cccc(F)c1 (stereo not given)	none
COc1cc(/C=C/C(=O)O)cc(S(=O)(=O)Nc2ccc3nc(SC)sc3c2)c1OC	none (no result: KCNQ2 pot)
O=C(Cc1ccc(Cl)c(Cl)c1)Nc1ccccc1N1CCOCC1	none
O=C(NCCCNC(=O)c1ccco1)c1ccc(Cl)cc1	none (no result: KCNQ2 pot)
CCC1=NN(C(=O)c2ccccc2Br)C(O)(c2ccc(Br)cc2)C1 (stereo not given)	KCNQ2 pot 14
CC(C)(C)OC(=O)NCCc1nnc(SCc2c(Cl)cccc2Cl)o1	none (no result: KCNQ2 pot)
O=[N+]([O-])c1cccc(/C=C/c2nc3ccc([N+](=O)[O-])cc3[nH]2)c1	KCNQ2 block -8.1
COc1cc(CNc2ncc(-c3ccc(Cl)cc3)n2C)cc(OC)c1OC	none (no result: KCNQ2 pot)
CCC(=O)Nc1nc2ccccc2n1CCN1CCOCC1	none (no result: KCNQ2 pot)
CCOC(=O)C1CCCN(S(=O)(=O)c2cc(C(=O)OC)n(C)c2)C1 (stereo not given)	none
COc1ccc(-c2noc(CSc3nc4ccccc4c(=O)n3-c3ccc(C)cc3)n2)cc1	KCNQ2 block -5.74
Cc1cc(C(=O)Nc2ccc3ccccc3c2)c(C)o1	none (no result: KCNQ2 pot)
CCOC(=O)CSc1nc(=O)n2cc(C)ccc2n1	none (no result: KCNQ2 pot)
O=C(Nc1ccc(F)c(F)c1)c1ccc(F)c(S(=O)(=O)N2CCC3(CC2)OCCO3)c1	KCNQ2 pot 5.4
CCOc1ccc(C(=O)N2CCN(c3cccc(C)c3C)CC2)cc1	KCNQ2 block -5.8
O=C(CN1C(=O)c2cccc3cccc(c23)C1=O)N1CCN(Cc2ccc3c(c2)OCO3)CC1	none
Cc1ccc(C)c(NC(=O)CN(C)C(=O)c2ccc(Cl)nc2)c1	none
Cc1cc(S(=O)(=O)N2CCOCC2)ccc1OCC(=O)NCc1ccccn1	none
CN1CCN(S(=O)(=O)c2cccc(C(=O)Nc3cc(C(F)(F)F)ccc3N3CCCCC3)c2)CC1	KCNQ2 block -7.3
COc1cccc(OC)c1C(=O)Nc1ccc2c(c1)N(S(=O)(=O)c1cccs1)CCC2	none
c1ccc2c(Nc3nc4c(s3)CCCC4)cccc2c1	KCNQ2 block -7.44

Compound activity as filed in PubChem.
